Experimental data from PubChem BioAssay.
Several values for one entry are separate records, joined by “and”; a condition that tells them apart may be missing. Equal values may be shown once. Activity calls are given as the source filed them.

system: not listed separately; experiment: Plasmodium falciparum growth inhibition, primary screen, strain 3D7, DAPI fluorescence, 100 nL (AID 1184);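 further: parasites grown inside human red blood cells in medium with human serum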; conditions: P. falciparum 3D7 growth, 3 d, higher = more signal

| Structure (SMILES) | z-score |
| --- | --- |
| C=C[C@H](OC)[C@@H](O)c1ccc(OCCO)cc1 | 0.0026 and 0.809 |
| C=CCN(C(=O)C1N(c2c(Cl)cccc2CO)C(=O)C2C(C(=O)O)C3C=CC21O3)c1ccc(OC)cc1 (stereo unspecified) | -0.927 and 0.408 |
| C#CCN1C(/C=C/c2ccccc2)C(=O)OC[C@H]1c1ccccc1 (stereo partly specified) | -2.32 and -1.18 |
| C=C[C@H](C)[C@H](O)c1ccc(O)c2ccccc12 | 0.138 and 0.719 |
| C=CCN(C(=O)C1N(CCOCCO)C(=O)C2C(C(=O)O)C3C=CC21O3)C(C)(C)C (stereo unspecified) | -0.283 and -0.145 |
| C[N+](C)(C)CCCCCCNC(=O)[C@@H]1C[C@@H]2C(=O)N[C@@H](CCCC[N+](C)(C)C)C(=O)N2[C@@H]1c1ccc(O)cc1 | 0.202 and -0.0272 |
| C[N+](C)(C)CCCCCCNC(=O)[C@H]1C[C@H]2C(=O)N[C@@H](CCCC[N+](C)(C)C)C(=O)N2[C@H]1c1ccc(O)cc1 | -1.28 and 0.581 |
| C=CCN(CCCC)C(=O)C(c1cccs1)N(CCOCCO)C(=O)/C=C\C(=O)O (stereo unspecified) | 0.329 and -0.0611 |
| C=CCN(CCCC)C(=O)C1N(c2ccc(CCO)cc2)C(=O)C2C(C(=O)O)C3C=CC21O3 (stereo unspecified) | 0.224 and -1.45 |
| C[N+](C)(C)CCCCNC(=O)[C@@H]1C[C@@H]2C(=O)N[C@@H](CCCC[N+](C)(C)C)C(=O)N2[C@@H]1c1cccc(OCCO)c1 | -0.0982 and -0.462 |
| C=CCN(Cc1ccccc1)C(=O)C1N(C(C)(C)CO)C(=O)C2C(C(=O)O)C3C=CC21O3 (stereo unspecified) | 0.379 and -0.247 |
| C=CCN(Cc1ccccc1)C(=O)C1N(CCOCCO)C(=O)C2C(C(=O)O)C3C=CC21O3 (stereo unspecified) | -0.506 and -0.253 |
| C=CCN(C(=O)C(c1cccs1)N(C(=O)/C=C\C(=O)O)c1ccc(CCO)cc1)c1ccc(OC)cc1 (stereo unspecified) | -0.142 and -0.395 |
| CC(C)N1CC=CC23O[C@@H]4C=CCCOC(=O)C4[C@H]2C(=O)N(C(C)CO)[C@@H]3C1=O (stereo partly specified) | -0.819 and -0.728 |
| C=CCN(CCCCC)C(=O)C1N(c2c(Cl)cccc2CO)C(=O)C2C(C(=O)O)C3C=CC21O3 (stereo unspecified) | -1.2 and -1.04 |
| C=CCN(C(=O)C(c1cccs1)N(C(=O)/C=C\C(=O)O)c1c(Cl)cccc1CO)C(C)(C)C (stereo unspecified) | 1.83 and 1.67 |
| C=C[C@H](OC)[C@@H](O)c1ccc(O)c(F)c1 | 1.66 and 0.778 |
| C=CC[C@@H](O)c1ccc(O)c2ccccc12 | -0.401 and 0.619 |
| C=C[C@@H](C)[C@@H](O)c1ccc(OCCO)cc1 | -0.892 and 0.0904 |
| C=CCN(CCCCC)C(=O)C1N(CCCCCCO)C(=O)C2C(C(=O)O)C3C=CC21O3 (stereo unspecified) | 2.33 and 1.76 |
| C=CCN(CCCC)C(=O)C1N(C(C)(C)CO)C(=O)C2C(C(=O)O)C3C=CC21O3 (stereo unspecified) | 0.102 and 0.116 |
| O=C1C[C@]2(c3ccc([N+](=O)[O-])cc3)C(=O)N(Cc3ccccc3)c3cc(CO)ccc3[C@H]2N1C1CCCCC1 | 1.04 and -1.97 |
| C=C[C@H](C)[C@@H](O)c1ccc(OCCO)cc1 | 0.394 and 0.709 |
| C=CCN(C(=O)C(c1cccs1)N(C(=O)/C=C\C(=O)O)C(C)(C)CO)C(C)(C)C (stereo unspecified) | 0.37 and -0.0391 |
| C=C[C@@H](C)[C@@H](O)c1ccc(O)c2ccccc12 | 1.31 and -0.772 |
| C=CCN(Cc1ccccc1)C(=O)C1N(c2ccc(CCO)cc2)C(=O)C2C(C(=O)O)C3C=CC21O3 (stereo unspecified) | -1.34 and -0.544 |
| C=CCN1C(=O)[C@]2(O[C@H](CCn3cc(CCO)nn3)[C@@H]([Si](C)(C)c3ccc(OC)cc3)[C@@H]2C)c2cc(N3C(=O)c4cccc5cccc3c45)ccc21 | -2.67 and -2.76 |

target: Homeobox protein Hox-A13 (Mus musculus) (UniProt Q62424); experiment: inhibitors of HoxA13-DNA binding, primary screen, biochemical, fluorescence polarization, labeled oligonucleotide (AID 1185); conditions: 15 min, higher = more signal, called active from +8 up or from −8 down
Sequence (Q62424 whole entry, looked up): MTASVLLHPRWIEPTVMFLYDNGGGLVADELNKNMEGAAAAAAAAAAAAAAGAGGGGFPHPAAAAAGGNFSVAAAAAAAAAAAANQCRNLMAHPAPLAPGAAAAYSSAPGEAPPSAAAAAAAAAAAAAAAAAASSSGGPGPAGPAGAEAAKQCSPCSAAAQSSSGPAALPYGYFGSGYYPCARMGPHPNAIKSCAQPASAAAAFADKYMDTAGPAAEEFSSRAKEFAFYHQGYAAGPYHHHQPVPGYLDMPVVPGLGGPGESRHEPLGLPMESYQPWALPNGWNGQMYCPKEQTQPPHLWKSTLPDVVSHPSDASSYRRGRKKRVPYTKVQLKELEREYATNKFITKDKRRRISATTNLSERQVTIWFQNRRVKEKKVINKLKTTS

| Structure (SMILES) | z-score |
| --- | --- |
| C=CCN(CCCC)C(=O)C1N(CCOCCO)C(=O)C2C(C(=O)O)C3C=CC21O3 (stereo unspecified) | -1.14 (inactive) and -0.529 (inactive) |
| C=CCN(C(=O)C1N(C(C)(C)CO)C(=O)C2C(C(=O)O)C3C=CC21O3)C(C)(C)C (stereo unspecified) | -1.11 (inactive) and 0.241 (inactive) |
| C=CCN(C(=O)C1N(CCOCCO)C(=O)C2C(C(=O)O)C3C=CC21O3)c1ccc(OC)cc1 (stereo unspecified) | -1.06 (inactive) and -0.636 (inactive) |
| O=C1NC(=O)C2C1C=CC(C(O)c1ccc([N+](=O)[O-])cc1)N2Nc1ccc(Cl)cc1Cl (stereo unspecified) | -5.8 (inactive) |
| CCOC(=O)C[C@H]1[C@H](OC(=O)c2ccccc2-c2ccccc2)[C@@H](NC(=O)c2ccccc2)c2cc(OCCCO)ccc2N1C(=O)c1ccc2ccccc2n1 | -3.24 (inactive) and -1.56 (inactive) |
| COC(=O)[C@@]1(Cc2ccc(F)cc2)[C@H]2c3cc(C(=O)N4CCCC4)n(Cc4c(CO)[nH]cc(C)c4=O)c3C[C@H]2CN1C(=O)c1ccccc1 | -5.99 (inactive) and -5.23 (inactive) |
| CC(CO)N1C(=O)[C@@H]2C3C(=O)OCCC=C[C@H]3OC23C=CCN(c2ccc4ccccc4c2)C(=O)[C@@H]13 (stereo partly specified) | -6.14 (inactive) and -5.9 (inactive) |
| C=CCN(C(=O)C1N(C(C)(C)CO)C(=O)C2C(C(=O)O)C3C=CC21O3)c1ccc(OC)cc1 (stereo unspecified) | -1.43 (inactive) and 0.701 (inactive) |
| C=CCN(C(=O)C(c1cccs1)N(C(=O)/C=C\C(=O)O)c1ccc(CCO)cc1)C(C)(C)C (stereo unspecified) | 0.0682 (inactive) and -0.369 (inactive) |
| C=C[C@@H](OC)[C@H](O)c1ccc(OC)c(O)c1 | -0.828 (inactive) and 0.853 (inactive) |
| C=CCN(CCCCC)C(=O)C(c1cccs1)N(C(=O)/C=C\C(=O)O)c1ccc(CCO)cc1 (stereo unspecified) | -0.227 (inactive) and 0.0535 (inactive) |
| C=CCN(C(=O)C(c1cccs1)N(C(=O)/C=C\C(=O)O)c1c(Cl)cccc1CO)c1ccc(OC)cc1 (stereo unspecified) | 0.171 (inactive) and -1.67 (inactive) |
| C=C[C@H](OC)[C@@H](O)c1ccc(OCCO)cc1 | -0.791 (inactive) and -0.187 (inactive) |
| C=CCN(C(=O)C1N(c2c(Cl)cccc2CO)C(=O)C2C(C(=O)O)C3C=CC21O3)c1ccc(OC)cc1 (stereo unspecified) | -1.96 (inactive) and 0.908 (inactive) |
| C#CCN1C(/C=C/c2ccccc2)C(=O)OC[C@H]1c1ccccc1 (stereo partly specified) | 0.468 (inactive) and -2.46 (inactive) |
| C=C[C@H](C)[C@H](O)c1ccc(O)c2ccccc12 | -3.07 (inactive) and -2.91 (inactive) |
| C=CCN(C(=O)C1N(CCOCCO)C(=O)C2C(C(=O)O)C3C=CC21O3)C(C)(C)C (stereo unspecified) | -1.32 (inactive) and -0.575 (inactive) |
| C[N+](C)(C)CCCCCCNC(=O)[C@@H]1C[C@@H]2C(=O)N[C@@H](CCCC[N+](C)(C)C)C(=O)N2[C@@H]1c1ccc(O)cc1 | -0.929 (inactive) and -2.3 (inactive) |
| C[N+](C)(C)CCCCCCNC(=O)[C@H]1C[C@H]2C(=O)N[C@@H](CCCC[N+](C)(C)C)C(=O)N2[C@H]1c1ccc(O)cc1 | 0.627 (inactive) and -1.31 (inactive) |
| C=CCN(CCCC)C(=O)C(c1cccs1)N(CCOCCO)C(=O)/C=C\C(=O)O (stereo unspecified) | 0.578 (inactive) and 0.724 (inactive) |

| Structure (SMILES) | z-score |
| --- | --- |
| C=CCN(CCCC)C(=O)C1N(c2ccc(CCO)cc2)C(=O)C2C(C(=O)O)C3C=CC21O3 (stereo unspecified) | -1.03 (inactive) and -0.448 (inactive) |
| C[N+](C)(C)CCCCNC(=O)[C@@H]1C[C@@H]2C(=O)N[C@@H](CCCC[N+](C)(C)C)C(=O)N2[C@@H]1c1cccc(OCCO)c1 | -0.648 (inactive) and -1.01 (inactive) |
| C=CCN(Cc1ccccc1)C(=O)C1N(C(C)(C)CO)C(=O)C2C(C(=O)O)C3C=CC21O3 (stereo unspecified) | -0.255 (inactive) and -0.187 (inactive) |
| C=CCN(Cc1ccccc1)C(=O)C1N(CCOCCO)C(=O)C2C(C(=O)O)C3C=CC21O3 (stereo unspecified) | 0.429 (inactive) and -0.659 (inactive) |
| C=CCN(C(=O)C(c1cccs1)N(C(=O)/C=C\C(=O)O)c1ccc(CCO)cc1)c1ccc(OC)cc1 (stereo unspecified) | -0.698 (inactive) and -0.535 (inactive) |
| CC(C)N1CC=CC23O[C@@H]4C=CCCOC(=O)C4[C@H]2C(=O)N(C(C)CO)[C@@H]3C1=O (stereo partly specified) | -3.49 (inactive) and -4.21 (inactive) |
| C=CCN(CCCCC)C(=O)C1N(c2c(Cl)cccc2CO)C(=O)C2C(C(=O)O)C3C=CC21O3 (stereo unspecified) | -2.42 (inactive) and -0.615 (inactive) |
| C=CCN(C(=O)C(c1cccs1)N(C(=O)/C=C\C(=O)O)c1c(Cl)cccc1CO)C(C)(C)C (stereo unspecified) | 0.131 (inactive) and -0.43 (inactive) |
| C=C[C@H](OC)[C@@H](O)c1ccc(O)c(F)c1 | 0.0518 (inactive) and 0.0165 (inactive) |
| C=CC[C@@H](O)c1ccc(O)c2ccccc12 | -2.24 (inactive) |
| C=C[C@@H](C)[C@@H](O)c1ccc(OCCO)cc1 | -0.592 (inactive) and -0.123 (inactive) |
| C=CCN(CCCCC)C(=O)C1N(CCCCCCO)C(=O)C2C(C(=O)O)C3C=CC21O3 (stereo unspecified) | -1.18 (inactive) and -1.07 (inactive) |
| C=CCN(CCCC)C(=O)C1N(C(C)(C)CO)C(=O)C2C(C(=O)O)C3C=CC21O3 (stereo unspecified) | -0.224 (inactive) and -0.0596 (inactive) |
| O=C1C[C@]2(c3ccc([N+](=O)[O-])cc3)C(=O)N(Cc3ccccc3)c3cc(CO)ccc3[C@H]2N1C1CCCCC1 | -1.48 (inactive) and -3.19 (inactive) |
| C=C[C@H](C)[C@@H](O)c1ccc(OCCO)cc1 | -1.51 (inactive) and -0.976 (inactive) |
| C=CCN(C(=O)C(c1cccs1)N(C(=O)/C=C\C(=O)O)C(C)(C)CO)C(C)(C)C (stereo unspecified) | 0.692 (inactive) and 0.558 (inactive) |
| C=C[C@@H](C)[C@@H](O)c1ccc(O)c2ccccc12 | -3.43 (inactive) and -4.33 (inactive) |
| C=CCN(Cc1ccccc1)C(=O)C1N(c2ccc(CCO)cc2)C(=O)C2C(C(=O)O)C3C=CC21O3 (stereo unspecified) | -0.61 (inactive) and -2.5 (inactive) |
| C=CCN1C(=O)[C@]2(O[C@H](CCn3cc(CCO)nn3)[C@@H]([Si](C)(C)c3ccc(OC)cc3)[C@@H]2C)c2cc(N3C(=O)c4cccc5cccc3c45)ccc21 | -5.18 (inactive) and -5.57 (inactive) |
